Laboratory results published in PubChem BioAssay (NCATS).
Active and inactive are the calls of the source. Calls come from the whole dose curve.

Tests used:
Experiment in all cases: Confirmatory Screen for Target Class Profiling of Small Molecule Inhibitors of Methyltransferases (AID 1745852); for activity change, negative = inhibition: % is set by controls: 0 for no effect and ±100 for the full control effect
[1] = biological target: Guanidinoacetate N-methyltransferase (Homo sapiens) (UniProt Q14353); conditions: activity change, negative = inhibition: at 57.3 µM (top of the series) unless noted
[2] = biological target: Nicotinamide N-methyltransferase (Homo sapiens) (UniProt P40261); conditions: MTase-Glo luminescence, SAH detection, recombinant enzyme; measured here: NNMT max response; stronger effect = lower value
[3] = biological target: Phenylethanolamine N-methyltransferase (Homo sapiens) (UniProt P11086); conditions: MTase-Glo luminescence, SAH detection, recombinant enzyme; measured here: PNMT max response; stronger effect = lower value
Potency is the fitted concentration of half-maximal effect.

Phenylethanolamine N-methyltransferase (Homo sapiens), sequence (P11086 whole entry, looked up): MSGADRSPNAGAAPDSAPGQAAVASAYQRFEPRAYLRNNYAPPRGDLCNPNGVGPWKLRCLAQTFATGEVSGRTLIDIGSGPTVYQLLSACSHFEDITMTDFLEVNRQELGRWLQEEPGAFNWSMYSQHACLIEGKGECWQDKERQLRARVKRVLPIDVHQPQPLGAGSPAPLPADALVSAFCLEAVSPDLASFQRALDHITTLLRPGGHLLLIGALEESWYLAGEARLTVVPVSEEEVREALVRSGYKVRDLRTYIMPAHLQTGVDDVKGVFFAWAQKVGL
Nicotinamide N-methyltransferase (Homo sapiens), sequence (P40261 whole entry, looked up): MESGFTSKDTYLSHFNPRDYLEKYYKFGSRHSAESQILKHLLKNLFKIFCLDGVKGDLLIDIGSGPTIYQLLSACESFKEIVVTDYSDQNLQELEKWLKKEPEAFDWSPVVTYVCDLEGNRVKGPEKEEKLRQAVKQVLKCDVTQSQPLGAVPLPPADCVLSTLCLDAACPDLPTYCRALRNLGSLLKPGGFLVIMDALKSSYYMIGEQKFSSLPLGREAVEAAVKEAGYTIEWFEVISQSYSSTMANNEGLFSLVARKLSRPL

Compound | Potency [1] | activity [2] [%] | activity [3] [%] | activity change, negative = inhibition [1]
COc1cc2c(cc1OC)N1C(=O)C[C@]34C=CCN5CC[C@@H]2[C@@H](CC3)[C@]514 | inactive | 1.78 | 3.88 | –
Oc1ccc(CNc2ccccc2F)c2cccnc12 | – | -0.361 | 6.4 | 2.39%
COc1cc2ncnc(Nc3ccc(F)c(Cl)c3)c2cc1NC(=O)/C=C/CN1CCCCC1 | 24.1 µM (active) | -36.6 | -39.3 | –
COc1cc2nc(N3CCC(N4CCCCC4)CC3)nc(NC3CCCCCC3)c2cc1OC | 42.9 µM (active) | -54.7 | -35.6 | –
C[C@@H](Oc1cc(-n2cnc3ccc(OC4CCN(C)CC4)cc32)sc1C(N)=O)c1ccccc1C(F)(F)F | 24.1 µM (active) | -64.9 | -73.6 | –
CN(C)c1nc(NC2CCC(NC(=O)c3ccc(F)c(F)c3)CC2)nc2ccccc12 (centres undefined) | – | -27.9 | -21.7 | 0.153%
CCN(CC)CCN(Cc1ccc(-c2ccc(C(F)(F)F)cc2)cc1)C(=O)Cn1c(SCc2ccc(F)cc2)nc(=O)c2c1CCC2 | – | -45.6 | -1.88 | 0%
CCc1c(-c2ccccc2)c(-c2ccccc2)nn1-c1ccccc1-c1cccc(OCC(=O)O)c1 | – | -56 | -7.07 | 0%
CC1CCC2(CO)C(C(=O)O)=CCCC2C1(C)CCc1ccoc1 (centres undefined) | – | 1.37 | 1.68 | 0%
CC(Oc1cc(-n2cnc3ccc(CN4CCN(C)CC4)cc32)sc1C(N)=O)c1ccccc1C(F)(F)F (centres undefined) | 30.4 µM (active) | -27.1 | -38.1 | –
CC1=CC(=O)C2(OC3OC(C)C(O)C(OC(=O)/C=C/c4ccccc4)C3O)C=COC(OC3OC(CO)C(O)C(O)C3O)C12 (centres undefined) | – | -1.08 | 1.5 | -2.18% [at 19.1 µM]
COc1cc(/C=C/C(=O)OC[C@H]2O[C@@](CO)(O[C@H]3O[C@H](CO)[C@@H](O)[C@H](O)[C@H]3O)[C@@H](OC(=O)/C=C/c3ccc(O)c(OC)c3)[C@@H]2O)ccc1O | – | -6.08 | -2.86 | -4.9% [at 19.1 µM]
CC(C)c1cc(CNc2nc(Nc3cc(C4CC4)[nH]n3)cc(N3CCN(C)CC3)n2)on1 | – | -12.7 | -6.69 | -5.05%
COc1cc2nc(N3CCCC3)nc(NCCCCCN3CCCC3)c2cc1OC | – | -30.1 | -0.684 | 0.888%
NCCCNc1ccc(Nc2nccc(Nc3cc(C4CC4)[nH]n3)n2)cc1 | 27.1 µM (active) | -57.6 | -35.6 | –
COc1cc(C(=O)OC[C@H]2O[C@@H](Oc3ccccc3/C=C/C(=O)O)[C@H](O)[C@@H](O)[C@@H]2O)cc(OC)c1OC | – | -2.69 | -3.5 | -3.16% [at 29.8 µM]
CNC(=O)c1ccccc1Nc1nc(Nc2ccc(N3CCNCC3)cc2)ncc1Cl | – | -58.7 | -30.9 | -14.2%
COc1cc2c(NC3CCN(CC4CCCCC4)CC3)nc(N3CCCN(C(C)C)CC3)nc2cc1OCCCN1CCCCC1 | – | -18.7 | -1.55 | -0.195%
CC1=C(C(=O)OCc2ccccc2)C(c2ccc(-c3ccccc3)cc2)NC(=O)N1CCCCCC(=O)O (centres undefined) | – | -35.4 | 2.18 | 0%
O=C(/C=C/c1ccccc1)OC[C@]12O[C@H]1[C@@H](O)[C@@H]1C=CO[C@@H](O[C@@H]3O[C@H](CO)[C@@H](O)[C@H](O)[C@H]3O)[C@@H]12 | – | -5.73 | -4.62 | -7.11% [at 29.8 µM]

Compound | Potency [1] | activity [2] [%] | activity [3] [%] | activity change, negative = inhibition [1]
N#Cc1ccc2[nH]cc(CCCCN3CCN(c4ccc5oc(C(N)=O)cc5c4)CC3)c2c1 | – | -49.2 | -11.6 | -4.3%
COC(=O)C1=CO[C@@H](O[C@@H]2O[C@H](CO)[C@@H](O)[C@H](O)[C@H]2O)[C@H]2[C@@H]1CC(OC)O[C@@H]2C (some centres undefined) | – | -1.72 | -2.32 | -2.71% [at 29.8 µM]
Cc1cc(=O)oc2c(C=O)c(O)ccc12 | 17.1 µM (active) | -24 | -37.6 | –
CC/C=C\CCO[C@@H]1O[C@H](CO)[C@@H](O)[C@H](O)[C@H]1O | – | 1.9 | 0.287 | 0%
Cc1cc(O)c(-c2ccc([C@@H](C)CN(C)C)cc2)c2c1[nH]c(=O)c1sccc12 | – | -64.6 | -48.7 | -6.59%
CC(C)c1cccc2c(-c3ccccc3)cc(-c3ccc(-c4ccc(C(=O)O)cc4)[nH]3)nc12 | – | -16.3 | -5.01 | -5%
c1cc(OCCCN2CCCCC2)ccc1CN1CCCCC1 | – | -0.228 | -0.509 | -2.14%
CC1(C)CC[C@]2(C(=O)O[C@@H]3O[C@H](CO)[C@@H](O)[C@H](O)[C@H]3O)CC[C@]3(C)C(=CCC4[C@@]5(C)C[C@@H](O)[C@H](O)[C@@](C)(CO)C5CC[C@]43C)C2[C@@H]1O (some centres undefined) | – | -4 | -1.38 | -0.535% [at 19.1 µM]
CC1=C(CCC(C)O[C@@H]2O[C@H](CO)[C@@H](O)[C@H](O)[C@H]2O)C(C)(C)CCC1=O (some centres undefined) | – | -4.03 | -0.201 | -3.78%
COc1cc2c(cc1O)CC[C@H]1[C@@H]2CC[C@]2(C)[C@H](O)CC[C@@H]12 | – | -2.72 | -7.82 | 0.377%
O=C(O)c1ccc(CN2CCC(CN[C@@H]3C[C@H]3c3ccccc3)CC2)cc1 | – | -0.425 | 5.38 | -0.127%
Cc1cc(Nc2ccc(NC(=O)c3ccc(Nc4ccnc5ccccc45)cc3)cc2)nc(N)n1 | 30.4 µM (active) | -17.6 | -11.7 | –
CC1(C)[C@@H](O)CC[C@]2(C)[C@H]3CC=C4[C@@H]5C[C@](C)(C(=O)O)CC[C@]5(C)CC[C@@]4(C)[C@]3(C)CC[C@@H]12 | 27.1 µM (active) | -38.7 | -42.7 | –
C=C[C@H]1[C@H](O[C@@H]2O[C@H](CO)[C@@H](O)[C@H](O)[C@H]2O)OC=C(C(=O)OC)[C@H]1CCOC(=O)c1cc(O)c(O)c(O)c1 | – | 0.422 | -11.3 | 1.49% [at 29.8 µM]
Cc1cc(N(C)C)ccc1-c1nc2ccc(-c3nc4ccc(N5CCN(C)CC5)cc4[nH]3)cc2[nH]1 | – | -5.28 | -3.42 | 0%
C=C(F)c1sc(CNCCCNc2cc(=O)c3ccccc3[nH]2)c(C)c1Br | – | -33.7 | -2.47 | -1.39%
Nc1nc(-n2cc(C(=O)O)c(=O)c3cc(F)c(N4CC(O)C4)c(Cl)c32)c(F)cc1F | – | -1.6 | -1.85 | 0.345%
CN1CCN(C2CCC(n3cc(-c4ccc(Oc5ccccc5)cc4)c4c(N)ncnc43)CC2)CC1 (centres undefined) | – | -13.2 | -72 | 0%
CCC(C)C(=O)OC1CC(O)C23C4OCC5(C(O)CC2C1(C)C(O)O4)C3C(=O)C(O)C1(C)C(O)(c2ccoc2)CC2OC251 (centres undefined) | – | -4.23 | -2.09 | -8.15% [at 19.1 µM]
CN(CCc1ccc(Nc2ncc(-c3cccnc3)s2)cc1)Cc1ccccc1 | – | -47.4 | -13.5 | 0%

Compound | Potency [1] | activity [2] [%] | activity [3] [%] | activity change, negative = inhibition [1]
CCN1CCN(Cc2ccc(Nc3ncc(F)c(-c4cc(F)c5nc(C)n(C(C)C)c5c4)n3)nc2)CC1 | 15.2 µM (active) | -61.4 | -75 | –
CN(c1ccccc1CNc1nc(Nc2ccc3c(c2)CC(=O)N3)ncc1C(F)(F)F)S(C)(=O)=O | – | -47.3 | -5.42 | -2.47%
CC(C)c1nc(-c2ccc(NC(=O)Nc3cccc(C(F)(F)F)c3)c3ccccc23)c2c(N)nccn12 | – | -2.22 | -6.27 | -2.79%
CC(C)CCC1(O)C(=O)C(C)(C)C(O[C@@H]2O[C@H](CO)[C@@H](O)[C@H](O)[C@H]2O)C(C)(C)C1O (some centres undefined) | – | -3.79 | -2.04 | -2.97% [at 29.8 µM]
C=C(C(=O)O)C1CC(O)C2(C)CCCC(=C)C2C1 (centres undefined) | – | 4.87 | 3.46 | 0%
CC(C)[C@@](C)(O)[C@@H]1CN(c2nc(-c3[nH]nc4ncccc34)c(F)cc2Cl)CCN1 | 27.1 µM (active) | -56.9 | -65.1 | –
N#Cc1ccc(-c2cnc3[nH]cc(NC(=O)c4cccnc4)c3c2)cc1 | inactive | 2.51 | -6.92 | –
COC(=O)C1=CO[C@@H](O[C@@H]2O[C@H](CO[C@@H]3O[C@H](COC(=O)/C=C/c4cc(OC)c(O)c(OC)c4)[C@@H](O)[C@H](O)[C@H]3O)[C@@H](O)[C@H](O)[C@H]2O)[C@@H]2C(CO)=CC[C@H]12 | – | -1.52 | -1.68 | -1.94% [at 19.1 µM]
CC(O)(CC(=O)O)CC(=O)OCc1ccc(O[C@@H]2O[C@H](CO)[C@@H](O)[C@H](O)[C@H]2O)cc1 (some centres undefined) | – | 1.65 | 1.08 | 2.07% [at 29.8 µM]
O=C(O)/C=C/c1ccc(-c2ccc(O)c(C34CC5CC(CC(C5)C3)C4)c2)cc1 | – | -84 | -0.0074 | 1.42%
NC(=O)c1cnc(NCCc2ccc(O)c(Cl)c2)nc1NCc1ccccc1 | 27.1 µM (active) | -78.6 | -25.9 | –
CCCNc1ccc2ncc(-c3ccc4[nH]ncc4c3)n2n1 | 8.57 µM (active) | -46 | -45.4 | –
CCN(CC)c1ccc2c(O)c(C=Nc3ccc(CC(=O)O)c(-c4c5c(nc6ccccc46)CCC(C(=O)NN)C5)c3)c(=O)oc2c1 (centres undefined) | 34.1 µM (active) | -14 | -22 | –
CC1(C)CC[C@]2(C(=O)O[C@@H]3O[C@H](CO)[C@@H](O)[C@H](O)[C@H]3O)CC[C@]3(C)C(=CCC4[C@@]5(C)C[C@@H](O)[C@H](O)C(C)(C)C5CC[C@]43C)C2[C@@H]1O (some centres undefined) | – | -0.101 | -0.0843 | -2.23% [at 19.1 µM]
COc1ccc(C2(O)CCC(N3CC[C@@H](NC(=O)CNC(=O)c4cccc(C(F)(F)F)c4)C3)CC2)cn1 (some centres undefined) | – | 0.219 | 0.417 | -4.96%
O=C1CSc2ccccc2N1Cc1cccc(C(F)(F)F)c1 | – | -46.9 | -11.4 | -5.12%
C=C(C(=O)O)[C@@H]1CC[C@@]2(C)CC[C@H](O)[C@@]2(C(C)=O)C1 | – | -3.52 | -3.81 | -6.04%
COc1cc(C(=O)NC2CCN(C)CC2)ccc1Nc1ncc2c(n1)N(C1CCCC1)CC(F)(F)C(=O)N2C | 27.1 µM (active) | -23.8 | -20.9 | –
